From PubChem BioAssay AID1159580 (chemical genetic matrix, 2015)
Several values for one entry are separate records, joined by “and”; a condition that tells them apart may be missing. Equal entries are not always repeated. Out of some 5,500 compounds screened, about 2,000 (36%) were called active. About 18% were inconclusive and are not listed. Cut-off read from the data, not from the text of the source: active = normalized growth mostly below about 0.91 (no sharp cut-off); inconclusive = no clear call, values can overlap the other calls; inactive = mostly above about 0.92. The list shows a part of the results.

Assay: chemical genetic growth profiling, strain panel (AID 1159580);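 note: tested at 20 µM; growth read once vehicle control cultures reached saturation at 30 °C; 1 = growth at the plate median or of vehicle wells; lower values mean less growth of the strain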
Conditions: growth OD

Measured: normalized growth

NCCc1cnc[nH]1
active: S. cerevisiae deletion strains, locus YNL153C, strain GIM3, active compounds read low 0.778 | S. cerevisiae deletion strains, locus YNL175C, strain NOP13, active compounds read low 0.381 | S. cerevisiae deletion strains, locus YNL197C, strain WHI3, active compounds read low 0.662 | S. cerevisiae deletion strains, locus YOR083W, strain WHI5 (second series), active compounds read low 0.582
inactive: S. cerevisiae deletion strains, locus YJR066W, strain TOR1, active compounds read low 0.985 | S. cerevisiae deletion strains, locus YJR075W, strain HOC1, active compounds read low 1.01 | S. cerevisiae deletion strains, locus YKL009W, strain mrt4, active compounds read low 1.01 | S. cerevisiae deletion strains, locus YKL068W, active compounds read low 1.01 | S. cerevisiae deletion strains, locus YKL085W, strain MDH1 (second series), active compounds read low 1.01 | S. cerevisiae deletion strains, locus YKL085W, strain MDH1, active compounds read low 1.01 | S. cerevisiae deletion strains, locus YKL160W, strain elf1, active compounds read low 1.02 | S. cerevisiae deletion strains, locus YKL190W, strain CNB1, active compounds read low 0.978 | S. cerevisiae deletion strains, locus YKR001C, strain vps1, active compounds read low 1.01 | S. cerevisiae deletion strains, locus YKR026C, strain gcn3, active compounds read low 1.02 | S. cerevisiae deletion strains, locus YKR091W, strain srl3, active compounds read low 1.02 | S. cerevisiae deletion strains, locus YLL001W, strain dnm1, active compounds read low 1.02 | S. cerevisiae deletion strains, locus YLL026W, active compounds read low 1.02 | S. cerevisiae deletion strains, locus YLL041C, strain sdh2, active compounds read low 1.02 | S. cerevisiae deletion strains, locus YLR027C, strain aat2, active compounds read low 1.01 | S. cerevisiae deletion strains, locus YLR039C, strain RIC1, active compounds read low 1.05 | S. cerevisiae deletion strains, locus YLR058C, strain SHM2, active compounds read low 1.01 | S. cerevisiae deletion strains, locus YLR102C, strain apc9, active compounds read low 1.02 | S. cerevisiae deletion strains, locus YLR113W, strain HOG1, active compounds read low 0.985 | S. cerevisiae deletion strains, locus YLR221C, strain rsa3, active compounds read low 1.05 | S. cerevisiae deletion strains, locus YLR258W, strain gsy2, active compounds read low 1.02 | S. cerevisiae deletion strains, locus YLR262C, strain YPT6 (second series), active compounds read low 1.06 | S. cerevisiae deletion strains, locus YLR262C, strain YPT6, active compounds read low 1 | S. cerevisiae deletion strains, locus YLR268W, strain sec22, active compounds read low 1.02 | S. cerevisiae deletion strains, locus YLR320W, strain mms22, active compounds read low 1.04 | S. cerevisiae deletion strains, locus YLR330W, strain CHS5, active compounds read low 1.01 | S. cerevisiae deletion strains, locus YLR342W, strain FKS1 (second series), active compounds read low 0.997 | S. cerevisiae deletion strains, locus YLR342W, strain FKS1, active compounds read low 1.02 | S. cerevisiae deletion strains, locus YLR357W, strain rsc2, active compounds read low 1 | S. cerevisiae deletion strains, locus YLR370C, strain arc18, active compounds read low 1.01 | S. cerevisiae deletion strains, locus YLR371W, strain rom2, active compounds read low 1 | S. cerevisiae deletion strains, locus YLR384C, strain iki3, active compounds read low 1.02 | S. cerevisiae deletion strains, locus YLR418C, strain cdc73, active compounds read low 1.04 | S. cerevisiae deletion strains, locus YML016C, strain PPZ1, active compounds read low 1.01 | S. cerevisiae deletion strains, locus YML032C, strain rad52, active compounds read low 1.01 | S. cerevisiae deletion strains, locus YML120C, strain ndi1, active compounds read low 1.02 | S. cerevisiae deletion strains, locus YML124C, strain tub3, active compounds read low 1.01 | S. cerevisiae deletion strains, locus YMR058W, strain fet3, active compounds read low 1.02 | S. cerevisiae deletion strains, locus YMR078C, strain ctf18, active compounds read low 1.02 | S. cerevisiae deletion strains, locus YMR125W, strain sto1, active compounds read low 1.02 | S. cerevisiae deletion strains, locus YMR129W, active compounds read low 1.02 | S. cerevisiae deletion strains, locus YMR205C, strain PFK2, active compounds read low 1.04 | S. cerevisiae deletion strains, locus YMR223W, strain ubp8, active compounds read low 1.03 | S. cerevisiae deletion strains, locus YMR231W, strain pep5, active compounds read low 1.01 | S. cerevisiae deletion strains, locus YMR307W, strain GAS1, active compounds read low 0.923 and 0.999 | S. cerevisiae deletion strains, locus YNL067W, strain RPL9B, active compounds read low 0.995 | S. cerevisiae deletion strains, locus YNL071W, strain lat1, active compounds read low 1.02 | S. cerevisiae deletion strains, locus YNL128W, strain TEP1, active compounds read low 1 | S. cerevisiae deletion strains, locus YNL183C, strain NPR1, active compounds read low 0.962 | S. cerevisiae deletion strains, locus YNL209W, strain ssb2, active compounds read low 1.02 | S. cerevisiae deletion strains, locus YNL233W, strain BNI4, active compounds read low 1.01 | S. cerevisiae deletion strains, locus YNL248C, strain rpa49, active compounds read low 1.02 | S. cerevisiae deletion strains, locus YNL250W, strain rad50, active compounds read low 1.05 | S. cerevisiae deletion strains, locus YNL271C, strain bni1, active compounds read low 1.03 | S. cerevisiae deletion strains, locus YNL298W, strain CLA4, active compounds read low 1.02 | S. cerevisiae deletion strains, locus YNL307C, strain MCK1, active compounds read low 1.02 | S. cerevisiae deletion strains, locus YNL322C, strain KRE1 (second series), active compounds read low 1.03 | S. cerevisiae deletion strains, locus YNR049C, strain mso1, active compounds read low 1.04 | S. cerevisiae deletion strains, locus YNR052C, strain pop2, active compounds read low 1.01 | S. cerevisiae deletion strains, locus YOL012C, strain htz1 1.37 | S. cerevisiae deletion strains, locus YOL147C, strain pex11, active compounds read low 1.02 | S. cerevisiae deletion strains, locus YOR001W, strain rrp6, active compounds read low 1.01 | S. cerevisiae deletion strains, locus YOR061W, strain CKA2, active compounds read low 1.01 | S. cerevisiae deletion strains, locus YOR069W, strain VPS5, active compounds read low 1 | S. cerevisiae deletion strains, locus YOR070C, strain gyp1, active compounds read low 1.02 | S. cerevisiae deletion strains, locus YOR080W, strain dia2, active compounds read low 1.01 | S. cerevisiae deletion strains, locus YOR083W, strain WHI5, active compounds read low 1.03 | S. cerevisiae deletion strains, locus YOR106W, strain vam3, active compounds read low 1 | S. cerevisiae deletion strains, locus YOR136W, strain idh2, active compounds read low 1.02 | S. cerevisiae deletion strains, locus YOR144C, strain elg1, active compounds read low 1.01 | S. cerevisiae deletion strains, locus YOR184W, strain ser1, active compounds read low 1.02 | S. cerevisiae deletion strains, locus YOR231W, strain MKK1, active compounds read low 1 | S. cerevisiae deletion strains, locus YOR265W, strain rbl2, active compounds read low 1.02 | S. cerevisiae deletion strains, locus YOR270C, strain vph1, active compounds read low 1.07 | S. cerevisiae deletion strains, locus YOR290C, strain snf2, active compounds read low 0.969 | S. cerevisiae deletion strains, locus YOR316C, strain cot1, active compounds read low 1.02 | S. cerevisiae deletion strains, locus YPL051W, strain arl3, active compounds read low 1 | S. cerevisiae deletion strains, locus YPL078C, strain atp4, active compounds read low 1.02 | S. cerevisiae deletion strains, locus YPL106C, strain sse1, active compounds read low 1.03 | S. cerevisiae deletion strains, locus YPL240C, strain hsp82, active compounds read low 1.01 | S. cerevisiae deletion strains, locus YPL241C, strain CIN2, active compounds read low 1 | S. cerevisiae deletion strains, locus YPR119W, strain clb2, active compounds read low 1.01 | S. cerevisiae deletion strains, locus YPR141C, strain kar3, active compounds read low 1.01 | S. cerevisiae deletion strains, locus YPR163C, strain tif3, active compounds read low 1.03 | S. cerevisiae deletion strains, locus YPR167C, strain met16, active compounds read low 1.02 | S. cerevisiae deletion strains, strain wtn01, active compounds read low 1.01 | S. cerevisiae strains, strain wild type, active compounds read low 0.988
